For some of these results: Entries with a potency or affinity are not part of this list.
Legend:
Design in all cases: scale not given: direction of the effect not stated beside the values
[1] = target: Protein translocase subunit SecA (Escherichia coli (strain K12)) (UniProt P10408); assay: Assay to Identify E. coli SecA ATPase Inhibitors; format: functional; settings: 30 µM
[2] = target: T1, Ubiquitin-activating enzyme e1, putative (Leishmania donovani (strain BPK282A1)) (UniProt E9BSI1); assay: Leishmania donovani Ubiquitin Activating Enzyme (LdE1); format: functional; settings: 30 µM
T1 sequence (whole entry): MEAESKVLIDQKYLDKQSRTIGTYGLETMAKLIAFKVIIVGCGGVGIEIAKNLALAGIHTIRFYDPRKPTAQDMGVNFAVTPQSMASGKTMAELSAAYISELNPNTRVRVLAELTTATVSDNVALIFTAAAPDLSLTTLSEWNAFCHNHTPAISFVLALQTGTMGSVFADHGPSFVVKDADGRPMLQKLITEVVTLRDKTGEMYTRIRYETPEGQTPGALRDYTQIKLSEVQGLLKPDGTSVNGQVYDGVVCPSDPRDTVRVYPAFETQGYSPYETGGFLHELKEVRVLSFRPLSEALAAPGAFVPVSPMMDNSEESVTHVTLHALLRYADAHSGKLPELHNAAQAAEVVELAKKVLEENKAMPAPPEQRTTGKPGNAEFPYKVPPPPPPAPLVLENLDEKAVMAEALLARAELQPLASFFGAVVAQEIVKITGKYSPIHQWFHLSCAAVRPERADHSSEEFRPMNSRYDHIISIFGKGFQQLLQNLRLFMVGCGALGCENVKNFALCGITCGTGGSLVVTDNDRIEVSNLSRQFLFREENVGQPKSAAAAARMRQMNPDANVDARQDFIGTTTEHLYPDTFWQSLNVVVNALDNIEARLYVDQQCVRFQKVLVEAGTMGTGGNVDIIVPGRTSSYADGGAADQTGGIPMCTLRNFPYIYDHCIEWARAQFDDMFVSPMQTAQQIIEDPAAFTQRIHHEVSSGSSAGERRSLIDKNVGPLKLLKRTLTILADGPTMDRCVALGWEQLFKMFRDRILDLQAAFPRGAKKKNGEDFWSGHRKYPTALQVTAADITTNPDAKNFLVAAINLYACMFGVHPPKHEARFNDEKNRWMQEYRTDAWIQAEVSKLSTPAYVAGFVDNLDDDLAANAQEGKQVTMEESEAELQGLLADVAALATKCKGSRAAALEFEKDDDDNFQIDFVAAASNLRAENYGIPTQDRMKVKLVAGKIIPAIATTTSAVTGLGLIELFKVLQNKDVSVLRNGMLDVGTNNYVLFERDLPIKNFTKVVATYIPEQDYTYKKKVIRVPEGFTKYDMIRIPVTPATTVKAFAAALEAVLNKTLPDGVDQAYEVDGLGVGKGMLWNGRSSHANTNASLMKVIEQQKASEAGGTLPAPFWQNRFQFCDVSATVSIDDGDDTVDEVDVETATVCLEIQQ

[3] = target: AMP-activated protein kinase, AMPK (Homo sapiens) (UniProt P54646+O43741+P54619+Q9UGJ0+Q9Y478+Q13131+Q9UGI9); assay: AMP-dependent Kinase enzyme assay. An in vitro enzyme assay that detects ADP turnover that is directly proportional to AMPK activity. This uses naive AMPK that is activated during the assay with MK-8722; format: functional; settings: 30 µM
[4] = target: Sialic acid-binding Ig-like lectin 9 (Homo sapiens) (UniProt Q9Y336); assay: Hs-Siglec9 ALPHAscreen SOP 20170721; settings: 10 µM
Trypanosoma cruzi = assay: Trypanosoma cruzi phosphomannomutase and mannose-1-phosphate guanylyltransferase assay; format: functional; settings: 10 µM
[5] = target: T2, Arginase-2, mitochondrial (Homo sapiens) (UniProt P78540); assay: in vitro enzyme assay to detect the production of urea directly proportional to the activity of Arginase II; format: functional; settings: 33.3 µM; also: in the data most compounds retested in dose-response had high values
T2 sequence (whole entry): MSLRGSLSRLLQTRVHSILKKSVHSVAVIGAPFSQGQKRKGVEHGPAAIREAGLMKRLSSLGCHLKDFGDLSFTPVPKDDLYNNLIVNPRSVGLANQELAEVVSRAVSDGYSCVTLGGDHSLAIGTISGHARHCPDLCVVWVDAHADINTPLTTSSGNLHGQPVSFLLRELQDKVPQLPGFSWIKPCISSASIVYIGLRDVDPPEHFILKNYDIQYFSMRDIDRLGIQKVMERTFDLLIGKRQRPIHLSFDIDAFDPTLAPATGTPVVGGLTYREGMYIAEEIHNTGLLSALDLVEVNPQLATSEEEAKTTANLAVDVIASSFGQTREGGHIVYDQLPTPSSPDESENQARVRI

[6] = target: T3, Proteasome subunit beta (Trypanosoma cruzi) (UniProt O96673); assay: Trypanosoma cruzi proteasome chymotrypsin-like activity (TcProtChymo) assay.; also: in the data most compounds retested in dose-response had high values; format: functional; settings: 9.37 µM
T3 sequence (whole entry): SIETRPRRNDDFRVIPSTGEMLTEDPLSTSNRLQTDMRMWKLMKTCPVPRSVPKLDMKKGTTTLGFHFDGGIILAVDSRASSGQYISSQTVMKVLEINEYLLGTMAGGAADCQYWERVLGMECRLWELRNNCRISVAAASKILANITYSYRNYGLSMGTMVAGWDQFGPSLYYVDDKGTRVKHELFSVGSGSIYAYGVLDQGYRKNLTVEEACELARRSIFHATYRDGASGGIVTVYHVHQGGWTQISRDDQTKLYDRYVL

Homo sapiens = species: Homo sapiens; assay: To identify inhibition of the IFN signalling (Jak-Stat) pathway via expression of an eGFP reporter gene under the control of an IFN-stimulated response element (ISRE) containing MxA promoter.; format: functional; settings: 30 µM
[7] = target: T4, Tyrosyl-tRNA synthetase, putative (Trypanosoma cruzi (strain CL Brener)) (UniProt Q4DSP6); assay: Trypanosoma cruzi tyrosyl tRNA synthetase (TcYRS) _High Tyrosine SOP; format: functional; settings: 30 µM; also: in the data most compounds retested in dose-response had high values
T4 sequence (whole entry): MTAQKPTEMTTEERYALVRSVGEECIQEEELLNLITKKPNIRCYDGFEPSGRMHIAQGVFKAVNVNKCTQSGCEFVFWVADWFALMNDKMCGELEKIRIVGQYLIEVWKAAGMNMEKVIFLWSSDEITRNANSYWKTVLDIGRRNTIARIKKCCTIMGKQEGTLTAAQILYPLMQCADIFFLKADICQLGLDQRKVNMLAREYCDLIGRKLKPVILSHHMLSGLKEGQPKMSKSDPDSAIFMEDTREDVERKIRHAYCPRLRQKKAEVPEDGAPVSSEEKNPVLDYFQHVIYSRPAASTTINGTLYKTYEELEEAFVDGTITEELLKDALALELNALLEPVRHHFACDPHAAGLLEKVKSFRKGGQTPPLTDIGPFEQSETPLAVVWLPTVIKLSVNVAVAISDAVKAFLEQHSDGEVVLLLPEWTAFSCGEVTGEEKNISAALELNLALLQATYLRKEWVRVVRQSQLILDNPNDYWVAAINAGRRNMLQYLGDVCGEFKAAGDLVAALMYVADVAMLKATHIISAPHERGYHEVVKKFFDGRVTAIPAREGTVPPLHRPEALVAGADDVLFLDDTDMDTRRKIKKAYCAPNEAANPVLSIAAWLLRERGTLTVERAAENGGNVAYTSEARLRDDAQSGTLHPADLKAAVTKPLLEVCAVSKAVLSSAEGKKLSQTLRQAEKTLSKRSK

[8] = target: T4, Tyrosyl-tRNA synthetase, putative (Trypanosoma cruzi (strain CL Brener)); assay: Trypanosoma cruzi tyrosyl tRNA synthetase (TcYRS) SOP; format: functional; settings: 30 µM
[9] = target: Chromo domain-containing protein 1 (Saccharomyces cerevisiae (strain ATCC 204508 / S288c) (Baker's yeast)) (UniProt P32657); assay: ScCHD-1 Enzyme Inhibition Assay; format: functional; settings: 30 µM; also: in the data most compounds retested in dose-response had high values
Chain of Chromo domain-containing protein 1 (Saccharomyces cerevisiae (strain ATCC 204508 / S288c) (Baker's yeast)) (P32657 whole entry, the tested form may be a part): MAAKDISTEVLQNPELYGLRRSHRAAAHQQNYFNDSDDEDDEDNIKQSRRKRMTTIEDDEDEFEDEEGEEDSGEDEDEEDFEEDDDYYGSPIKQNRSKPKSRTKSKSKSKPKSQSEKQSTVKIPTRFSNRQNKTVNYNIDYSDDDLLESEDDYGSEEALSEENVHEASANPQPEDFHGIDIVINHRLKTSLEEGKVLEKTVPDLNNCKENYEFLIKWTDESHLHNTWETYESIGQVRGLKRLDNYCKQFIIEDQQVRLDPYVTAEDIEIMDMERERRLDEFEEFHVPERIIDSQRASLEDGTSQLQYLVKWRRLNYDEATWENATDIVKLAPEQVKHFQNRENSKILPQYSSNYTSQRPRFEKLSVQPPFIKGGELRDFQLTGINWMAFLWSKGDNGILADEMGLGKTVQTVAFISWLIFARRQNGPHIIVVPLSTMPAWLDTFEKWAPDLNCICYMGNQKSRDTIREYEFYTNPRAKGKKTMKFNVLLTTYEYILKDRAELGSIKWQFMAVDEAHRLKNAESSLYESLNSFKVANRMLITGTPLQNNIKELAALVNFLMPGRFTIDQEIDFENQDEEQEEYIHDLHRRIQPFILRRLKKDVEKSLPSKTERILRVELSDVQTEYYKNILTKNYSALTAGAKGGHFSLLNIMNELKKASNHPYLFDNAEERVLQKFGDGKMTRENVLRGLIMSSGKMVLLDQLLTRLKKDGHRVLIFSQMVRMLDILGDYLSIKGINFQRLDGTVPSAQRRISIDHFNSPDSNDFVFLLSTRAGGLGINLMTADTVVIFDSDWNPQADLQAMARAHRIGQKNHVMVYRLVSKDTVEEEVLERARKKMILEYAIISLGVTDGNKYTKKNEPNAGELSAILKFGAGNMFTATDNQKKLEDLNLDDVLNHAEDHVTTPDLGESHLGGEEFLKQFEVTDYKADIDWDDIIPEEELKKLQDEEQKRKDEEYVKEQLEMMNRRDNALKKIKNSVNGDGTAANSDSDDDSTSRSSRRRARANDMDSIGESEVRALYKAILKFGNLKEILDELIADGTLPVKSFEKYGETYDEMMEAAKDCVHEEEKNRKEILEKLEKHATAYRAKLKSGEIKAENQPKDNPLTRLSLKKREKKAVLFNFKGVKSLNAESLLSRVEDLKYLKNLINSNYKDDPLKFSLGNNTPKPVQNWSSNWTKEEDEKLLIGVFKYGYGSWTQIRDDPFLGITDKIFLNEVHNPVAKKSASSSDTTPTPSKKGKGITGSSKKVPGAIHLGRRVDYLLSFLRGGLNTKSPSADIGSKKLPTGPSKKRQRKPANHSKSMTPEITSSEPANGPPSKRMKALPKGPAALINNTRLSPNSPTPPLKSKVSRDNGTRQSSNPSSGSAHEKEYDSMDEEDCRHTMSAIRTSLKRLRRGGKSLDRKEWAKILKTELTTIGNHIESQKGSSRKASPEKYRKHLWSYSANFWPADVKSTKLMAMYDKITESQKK

Chain of Sialic acid-binding Ig-like lectin 9 (Homo sapiens) (Q9Y336 whole entry): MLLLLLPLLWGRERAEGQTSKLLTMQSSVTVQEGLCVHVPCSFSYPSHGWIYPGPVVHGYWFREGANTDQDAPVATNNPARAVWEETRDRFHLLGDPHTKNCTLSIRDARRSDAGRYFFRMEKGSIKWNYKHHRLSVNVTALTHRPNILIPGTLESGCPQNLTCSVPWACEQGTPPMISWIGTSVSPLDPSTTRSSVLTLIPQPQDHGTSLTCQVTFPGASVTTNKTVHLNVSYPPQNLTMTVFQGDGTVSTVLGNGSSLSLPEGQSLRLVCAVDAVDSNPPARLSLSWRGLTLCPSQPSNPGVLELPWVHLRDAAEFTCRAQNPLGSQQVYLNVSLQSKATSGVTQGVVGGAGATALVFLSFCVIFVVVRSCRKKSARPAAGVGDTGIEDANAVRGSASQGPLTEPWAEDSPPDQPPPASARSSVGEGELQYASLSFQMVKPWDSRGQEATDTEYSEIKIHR
Chain of Protein translocase subunit SecA (Escherichia coli (strain K12)) (P10408 whole entry): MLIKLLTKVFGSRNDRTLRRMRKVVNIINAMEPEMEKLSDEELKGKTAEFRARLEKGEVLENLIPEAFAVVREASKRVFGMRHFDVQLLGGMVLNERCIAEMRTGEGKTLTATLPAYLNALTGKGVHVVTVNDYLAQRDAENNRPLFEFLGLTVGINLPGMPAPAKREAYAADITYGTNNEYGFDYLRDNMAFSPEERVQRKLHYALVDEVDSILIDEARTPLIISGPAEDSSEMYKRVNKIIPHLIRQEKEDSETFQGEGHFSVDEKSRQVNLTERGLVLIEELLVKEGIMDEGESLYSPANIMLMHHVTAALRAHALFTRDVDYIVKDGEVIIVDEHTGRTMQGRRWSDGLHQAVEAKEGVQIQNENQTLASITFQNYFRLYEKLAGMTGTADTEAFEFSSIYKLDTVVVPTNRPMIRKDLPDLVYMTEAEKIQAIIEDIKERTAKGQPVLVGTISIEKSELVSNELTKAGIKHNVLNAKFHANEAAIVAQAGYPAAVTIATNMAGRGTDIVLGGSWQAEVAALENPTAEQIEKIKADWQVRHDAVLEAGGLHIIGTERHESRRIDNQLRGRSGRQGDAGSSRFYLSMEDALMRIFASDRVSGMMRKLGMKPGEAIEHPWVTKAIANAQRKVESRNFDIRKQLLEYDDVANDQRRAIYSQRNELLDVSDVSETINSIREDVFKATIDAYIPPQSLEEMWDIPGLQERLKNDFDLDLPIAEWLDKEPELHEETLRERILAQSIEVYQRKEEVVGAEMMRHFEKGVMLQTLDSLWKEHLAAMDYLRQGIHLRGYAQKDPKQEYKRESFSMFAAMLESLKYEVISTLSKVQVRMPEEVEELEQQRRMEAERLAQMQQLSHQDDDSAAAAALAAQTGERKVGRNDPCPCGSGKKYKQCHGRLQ

Row | Compound | Percent Effect [1] | Percent Effect [2] | Percent Effect [3] | Percent Effect [4] | Percent Effect (Trypanosoma cruzi) | Percent Effect [5] | Percent Effect [6] | Percent Effect (Homo sapiens) | Percent Effect [7] | Percent Effect [8] | Percent Effect [9]
1 | CCN(Cc1ccc2c(c1)OCO2)Cc1nc(C)no1 | 2.35% | 18.9% | -7.63% | -8.65% | -8.96% | 2.4% | 14.9% | 18.6% | 4.43% | 6.17% | -4.89%
2 | Cc1cc(CN2CCC(c3ccnn3CCO)CC2)no1 | -3.65% | 20.2% | -6.78% | 7.01% | 6.7% | 3.8% | 7.45% | -6.11% | 4.43% | 21.5% | -6.58%
3 | CCCC(NC(=O)c1cc(C)ccc1C)c1nnn[nH]1 (stereo unspecified) | -4.53% | 13.3% | -5.34% | 20.1% | 7.89% | 20.8% | 11.7% | 12.3% | 6.01% | 13.6% | -1.49%
4 | COc1ccc(C(=O)Nc2cnn(CC(=O)NC3CCCC3)c2)c(O)c1 | -2.21% | 13.7% | -8.3% | 5.57% | 3.77% | 0.798% | 9.16% | -10.3% | 11.5% | 25.9% | -3.82%
5 | COCCCN1CCc2cncnc2C1 | -2.65% | 5.06% | -237% | 6.45% | 9.35% | 2.66% | 8.27% | -13.7% | 5.42% | 8.86% | -6.93%
6 | c1csc(-c2nc(CN3CCOC(Cn4cncn4)C3)co2)c1 (stereo unspecified) | -2.48% | 10.8% | -9.47% | -3.91% | -0.0943% | -6.01% | 20.4% | 9.28% | 9.36% | 18.5% | -5.77%
7 | CC(C)(C)NC(=O)CNC(=O)CCc1ccccc1Br | -3.98% | 15.3% | -5.91% | 3.62% | 4.37% | 23.4% | 21.8% | -3.55% | 6.32% | 7.69% | -2.98%
8 | COCCC(=O)N1CCN(CCN(C)C)c2ncccc2C1 | -3.66% | 5.2% | 4.52% | 2.96% | -0.492% | -2.76% | 9.48% | 0.361% | 4.3% | 8.64% | -1.22%
9 | CN(C)C(=O)NC1COC2(CCN(Cc3nccn3C)CC2)C1 (stereo unspecified) | 0.893% | 5.2% | -3.63% | 0.435% | -7.2% | 5.81% | 11.3% | -0.051% | 5.29% | 6.41% | 0.228%
10 | O=C(CCc1ccc(=O)[nH]n1)N1CCCC(COc2ccc(F)cc2)C1 (stereo unspecified) | -2.1% | 1.39% | -1.82% | -3.84% | 1.85% | 2.65% | 16.3% | 5.9% | 6.32% | 12.8% | -1.89%
11 | Cc1ccc([C@]2(O)CC[C@H]3CN(Cc4cc(C)c(O)c(C)c4)C[C@H]32)nc1 | -2.94% | 6.76% | 23.7% | 8.26% | -2.37% | -5.34% | 8.58% | 11.6% | 0% | 6.49% | -9.68%
